Assay results: PubChem BioAssay AID1159580 (chemical genetic matrix, 2015)
Values joined by “and” are separate entries in the source; they are usually repeats but may differ in a detail not shown here. Equal values may be shown once. About 2,000 (36%) of roughly 5,500 compounds were called active. About 18% were inconclusive and are not listed. Cut-off read from the data, not from the text of the source: active = normalized growth mostly below about 0.91 (no sharp cut-off); inconclusive = no clear call, values can overlap the other calls; inactive = mostly above about 0.92. Some of the results follow.

Test: chemical genetic growth profiling, strain panel (AID 1159580);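 note: tested at 20 µM; growth read once vehicle control cultures reached saturation at 30 °C; 1 = growth at the plate median or of vehicle wells; lower values mean less growth of the strain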
Details: S. cerevisiae deletion strains, growth OD

Measured: normalized growth

NC1(C(=O)O)CC1
inactive: locus YAL013W, strain DEP1, active compounds read low 1 | locus YAL021C, strain ccr4, active compounds read low 1.04 | locus YAL026C, strain drs2, active compounds read low 1.04 | locus YAL030W, strain snc1, active compounds read low 1.02 | locus YAL040C, strain CLN3, active compounds read low 0.98 | locus YBL061C, strain skt5, active compounds read low 1.04 | locus YBR009C, strain hhf1, active compounds read low 1.02 | locus YBR021W, strain FUR4, active compounds read low 1.01 | locus YBR023C, strain chs3, active compounds read low 1.03 | locus YBR171W, strain sec66, active compounds read low 1.04 | locus YBR229C, strain ROT2, active compounds read low 1.01 | locus YBR231C, strain swc5, active compounds read low 1.02 | locus YBR279W, strain paf1, active compounds read low 1.02 | locus YCL011C, strain gbp2, active compounds read low 1.02 | locus YCL016C, strain dcc1, active compounds read low 1.04 | locus YCL029C, strain bik1, active compounds read low 1.02 | locus YCL061C, strain MRC1, active compounds read low 1.02 | locus YCL069W, strain vba3, active compounds read low 1.02 | locus YCR088W, strain abp1, active compounds read low 1.02 | locus YDL005C, strain med2, active compounds read low 1.03 | locus YDL035C, strain GPR1, active compounds read low 1.03 | locus YDL040C, strain nat1, active compounds read low 1.02 | locus YDL074C, strain BRE1, active compounds read low 1.01 | locus YDL101C, strain DUN1, active compounds read low 1.01 | locus YDL134C, strain PPH21, active compounds read low 1.01 | locus YDL185W, strain tfp1, active compounds read low 1.03 | locus YDL192W, strain arf1, active compounds read low 1.02 | locus YDR001C, strain nth1, active compounds read low 1.02 | locus YDR069C, strain doa4, active compounds read low 1.04 | locus YDR101C, strain arx1, active compounds read low 1 | locus YDR137W, strain rgp1, active compounds read low 1.06 | locus YDR150W, strain NUM1, active compounds read low 1.01 | locus YDR159W, strain sac3, active compounds read low 1.02 | locus YDR162C, strain NBP2, active compounds read low 1.03 | locus YDR195W, strain ref2 1.02 | locus YDR297W, strain sur2, active compounds read low 1.03 | locus YDR318W, strain mcm21, active compounds read low 1.03 | locus YDR334W, strain swr1, active compounds read low 1.03 | locus YDR335W, strain msn5, active compounds read low 1.04 | locus YDR363W, strain ESC2, active compounds read low 0.986 | locus YDR388W, active compounds read low 1.01 | locus YDR392W, strain spt3, active compounds read low 1.05 | locus YDR502C, strain sam2, active compounds read low 1.02 | locus YEL003W, strain gim4, active compounds read low 1.02 | locus YEL037C, strain rad23, active compounds read low 1.02 | locus YEL061C, strain CIN8 (second series), active compounds read low 1.03 | locus YEL061C, strain CIN8, active compounds read low 1 | locus YER002W, strain NOP16, active compounds read low 0.981 | locus YER015W, strain faa2, active compounds read low 1.03 | locus YER016W, strain bim1, active compounds read low 1.04 | locus YER110C, active compounds read low 1.03 | locus YER111C, strain swi4, active compounds read low 1.01 | locus YER155C, strain BEM2 (second series), active compounds read low 1.02 | locus YER155C, strain BEM2, active compounds read low 0.998 | locus YER167W, strain BCK2, active compounds read low 1.05 | locus YFR010W, strain ubp6, active compounds read low 1.01 | locus YGL078C, strain dbp3, active compounds read low 1.02 | locus YGL086W, strain mad1, active compounds read low 1.03 | locus YGL167C, strain pmr1, active compounds read low 1.04 | locus YGL173C, strain kem1, active compounds read low 1.03 | locus YGL227W, strain vid30, active compounds read low 1.02 | locus YGL240W, strain doc1, active compounds read low 1.01 | locus YGL248W, strain PDE1, active compounds read low 1.01 | locus YGL253W, strain hxk2, active compounds read low 1.04 | locus YGR078C, strain PAC10, active compounds read low 1.02 and 0.978 | locus YGR135W, strain pre9, active compounds read low 1.03 | locus YGR229C, strain SMI1, active compounds read low 1.01 | locus YGR252W, strain gcn5, active compounds read low 1.04 | locus YHR013C, strain ard1, active compounds read low 1.06 | locus YHR027C, strain rpn1, active compounds read low 1.04 | locus YHR030C, strain SLT2, active compounds read low 1 and 1.03 | locus YHR079C, strain IRE1 (second series), active compounds read low 1.01 | locus YHR079C, strain IRE1, active compounds read low 1.03 | locus YHR094C, strain hxt1, active compounds read low 1.01 | locus YHR129C, strain ARP1, active compounds read low 1 | locus YHR142W, strain chs7, active compounds read low 1.05 | locus YHR200W, strain rpn10, active compounds read low 1.03 | locus YIL066C, strain RNR3, active compounds read low 1.02 | locus YIL073C, strain SPO22, active compounds read low 1.11 | locus YIL125W, strain kgd1, active compounds read low 1 | locus YIR030C, strain dcg1, active compounds read low 1.01 | locus YJL092W, strain hpr5, active compounds read low 1.02 | locus YJL095W, strain BCK1 (second series), active compounds read low 1.02 | locus YJL095W, strain BCK1, active compounds read low 1.02 and 1.04 | locus YJL115W, strain asf1, active compounds read low 1.03 | locus YJL129C, strain trk1, active compounds read low 1.05 | locus YJL134W, strain LCB3, active compounds read low 1 | locus YJL154C, strain vps35, active compounds read low 1.01 | locus YJL164C, strain tpk1, active compounds read low 1.02 | locus YJL166W, strain qcr8, active compounds read low 1.01 | locus YJL168C, strain set2, active compounds read low 1.02 | locus YJL187C, strain SWE1 (second series), active compounds read low 1.01 | locus YJL187C, strain SWE1, active compounds read low 1.01 | locus YJR043C, strain POL32, active compounds read low 1.01 | locus YJR066W, strain TOR1, active compounds read low 0.98
